From ChEMBL document CHEMBL4513149, “CO-ADD screening of MMV (CH) - MMV compounds” (2021)
Results with a measured potency or affinity are listed apart.

Legend:
Staphylococcus aureus = details: Concentration 20 uM; ASSAY_TEST Inhibition of Bacterial Growth; detection method Absorption (OD600); MEDIA CAMHB; plate type 384well; NBS; CORNING #3640; time 18 hr
Escherichia coli = details: Concentration 20 uM; ASSAY_TEST Inhibition of Bacterial Growth; detection method Absorption (OD600); MEDIA CAMHB; plate type 384well; NBS; CORNING #3640; time 18 hr

Structure (SMILES) | Inhibition (Staphylococcus aureus) | Inhibition (Escherichia coli)
CC1CS(=O)(=O)CCN1/N=C/c1ccc([N+](=O)[O-])o1 (centres undefined) [NIFURTIMOX] | 33.42% | 6%
Nc1ncnc2c1c(Cc1cccc3ccccc13)nn2CC1CCNCC1 | -11.63% | -7.67%
CN1CCN(c2nccc3[nH]c(-c4cccc(F)c4)cc23)CC1 | 12.79% | 3.68%
O=C(C1CCN(c2cc(-n3cccc3)ncn2)CC1)N1CCc2ccccc2C1 | 7.19% | 12.02%
CCOc1ccc2cc(-c3nn(CC4CCN(C)CC4)c4ncnc(N)c34)ccc2c1.Cl | 18.54% | 8.02%
CC(C)c1ncc(-c2ccncc2)c([C@H]2CC[C@H](CNC(=O)c3cccnc3)CC2)n1 | 19.09% | 13.72%
CC1=NN(c2nc3ccccc3s2)C(=O)C1Cc1cccc2ccccc12 (centres undefined) | 69.16% | 0.69%
Cc1ncc(-c2ccnc(Nc3ccc(S(C)(=O)=O)cc3)n2)n1C(C)C [AZD-5438] | 28.03% | 5.82%
O=C(NCc1cc(Cl)cc(Cl)c1)c1c(C(F)(F)F)nc2ccccn12 | 22.39% | 10.43%
Cc1cc(NCC(C)C)c2[nH]nc(-c3ccccc3)c2n1 | 14.44% | 8.23%
O=C(C1CCN(c2nnnn2-c2ccccc2)CC1)N1CCc2ccccc2C1 | 18.44% | 5.61%
COc1cc(NC(=O)Cc2nn(C)c(=O)c3ccccc23)ccc1Cl | 23.8% | 11.61%
O=C(NCCc1c[nH]c2ccccc12)c1cc2ccccc2oc1=O | 13.99% | 9.41%
CCN(CC)S(=O)(=O)c1ccc(Cl)c(C(=O)Nc2ccc3nc(C)sc3c2)c1 | 2.16% | 0.28%
COc1ccc(Cl)cc1NC(=O)CN(C)C(=O)c1cnn(-c2ccccc2)n1 | 8.96% | -2.51%
CNC(=O)CNc1nc(-c2ccccn2)nc2scc(-c3ccccc3)c12 | 11.27% | 6.67%

Structure (SMILES) | Inhibition (Staphylococcus aureus) | Inhibition (Escherichia coli)
Cl.O[C@@H](c1cc(C(F)(F)F)nc2c(C(F)(F)F)cccc12)[C@H]1CCCCN1 | 45.36% | 15.86%
CNC1C(OC2C(OC3C(O)C(O)C(NC(=N)N)C(O)C3NC(=N)N)OC(C)C2(O)C=O)OC(CO)C(O)C1O.CNC1C(OC2C(OC3C(O)C(O)C(NC(=N)N)C(O)C3NC(=N)N)OC(C)C2(O)C=O)OC(CO)C(O)C1O.O=S(=O)(O)O.O=S(=O)(O)O.O=S(=O)(O)O (centres undefined) | 2.48% | 8.5%
c1ccc(Oc2ccc(-c3cc(N4CCOCC4)[nH]n3)cc2)cc1 | 17.8% | 4.28%
O=C(NC1CCCCC1)N1CCN(Cc2ccc3c(c2)OCO3)CC1 | 15.03% | 4.44%
Cn1ncc2c(N3CCOCC3)nc(NCCc3c[nH]c4ccccc34)nc21 [TDR79432] | 12.92% | -1.67%
COc1ccc(-c2cc(NC(=O)c3ccc(F)cc3Cl)ccc2OC)cc1 | 17.79% | 8.24%
Clc1cccc(CO[C@H]2CCc3ccccc3[C@@H]2n2ccnn2)c1 | -0.96% | 7.53%
O=C(Nc1ccccc1-c1nc2c(C(=O)O)cccc2o1)c1ccccc1 | 12.25% | -2.2%
Nc1nccc2ccc(-c3ccc4nccn4c3)cc12 | 24.43% | 1.05%
c1cc(C2=NCCN2)cc(-c2cc(-c3ccc(C4=NCCN4)cc3)no2)c1 | 5.99% | 8.18%
O=C(NCCN1CCCC1)c1cc(NCCN2CCOCC2)nc2ccc(Cl)cc12 | 22.71% | 6.99%
COc1ccc(C2=NN(C3CCCCCC3)C(=O)[C@@H]3CC=CC[C@H]23)cc1OCCCCOc1ccc(-c2nnn[nH]2)cc1 | 53.58% | 1.88%
COc1ccc(C2=NCCN2)cc1-c1cn(-c2cccc(C3=NCCN3)c2)nn1.O=C(O)C(F)(F)F.O=C(O)C(F)(F)F | 20.97% | 10.7%
Cc1nc(-c2cccc(NCc3ccccc3)c2)[nH]c1C | 19.75% | 6.38%
CCCCOC(=O)Nc1cc2nc(C3CCCCC3)[nH]c2cc1N1CCCC1 | 9.54% | -0.47%
COc1ccc(-c2nc(-c3cccc(NC(=O)Cc4ccc(F)cc4)c3)no2)cc1OC | 22.17% | 8.52%
